# Reference: PMC7862700, “An all-to-all approach to the identification of sequence-specific readers for epigenetic DNA modifications on cytosine”
# Experiments:
# Test in all cases: DAPPL (digital affinity profiling via proximity ligation, sequencing); 10 mM Tris-HCl pH 7.5, 50 mM NaCl, 1 mM DTT, 4% glycerol, room temperature, 30 min; GST-TFs on glutathione beads, 16-mer random dsDNA library, 0.1% formaldehyde crosslink after washing; high values mean tight binding
# Settings in all cases: protein: recombinant; tags: N-terminal GST; dsDNA, one strand shown
# ETV2 = molecular target: T1, ETV2 (Homo sapiens, UniProt O00321 1-342)
# T1 sequence: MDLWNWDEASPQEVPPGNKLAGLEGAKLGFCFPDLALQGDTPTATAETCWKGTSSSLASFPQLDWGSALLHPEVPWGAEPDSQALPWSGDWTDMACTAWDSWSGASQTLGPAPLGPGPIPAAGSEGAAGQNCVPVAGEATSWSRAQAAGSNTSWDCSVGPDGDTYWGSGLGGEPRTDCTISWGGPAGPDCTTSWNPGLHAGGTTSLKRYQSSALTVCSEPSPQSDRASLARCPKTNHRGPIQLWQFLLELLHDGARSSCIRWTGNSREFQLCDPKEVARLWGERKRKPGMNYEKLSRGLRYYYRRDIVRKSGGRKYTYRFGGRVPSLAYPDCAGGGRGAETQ
# Method in brief: (§1)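 Yeast served to express human transcription factors as GST fusions, which were then captured on glutathione beads and labelled with DNA barcodes. Pooled with a tag-only sample, they were incubated with 200 nmole of a 16-mer random double-stranded DNA library for 30 min at room temperature in Tris/NaCl/DTT/glycerol buffer, washed, crosslinked with 0.1% formaldehyde, ligated by proximity, amplified by PCR and sequenced. Dividing each hexamer's read frequency for a factor by its frequency for the tag-only sample gives the binding signal.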
# ELF3 = molecular target: T2, ELF3 (Homo sapiens, UniProt P78545 1-371)
# T2 sequence: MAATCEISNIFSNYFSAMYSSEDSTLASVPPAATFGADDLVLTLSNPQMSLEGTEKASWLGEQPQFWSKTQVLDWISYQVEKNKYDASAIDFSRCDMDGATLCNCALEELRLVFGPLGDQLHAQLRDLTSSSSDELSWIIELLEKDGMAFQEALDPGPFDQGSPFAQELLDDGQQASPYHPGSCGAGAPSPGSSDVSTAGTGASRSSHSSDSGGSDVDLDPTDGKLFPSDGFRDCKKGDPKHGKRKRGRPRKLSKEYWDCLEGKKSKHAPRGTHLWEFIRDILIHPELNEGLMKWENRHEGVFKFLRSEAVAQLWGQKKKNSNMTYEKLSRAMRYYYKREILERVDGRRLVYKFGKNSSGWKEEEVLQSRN
# Method in brief: as §1
# ETV1 = ETV1 (Homo sapiens, UniProt P50549 1-477)
# Chain of ETV1 (P50549 whole entry): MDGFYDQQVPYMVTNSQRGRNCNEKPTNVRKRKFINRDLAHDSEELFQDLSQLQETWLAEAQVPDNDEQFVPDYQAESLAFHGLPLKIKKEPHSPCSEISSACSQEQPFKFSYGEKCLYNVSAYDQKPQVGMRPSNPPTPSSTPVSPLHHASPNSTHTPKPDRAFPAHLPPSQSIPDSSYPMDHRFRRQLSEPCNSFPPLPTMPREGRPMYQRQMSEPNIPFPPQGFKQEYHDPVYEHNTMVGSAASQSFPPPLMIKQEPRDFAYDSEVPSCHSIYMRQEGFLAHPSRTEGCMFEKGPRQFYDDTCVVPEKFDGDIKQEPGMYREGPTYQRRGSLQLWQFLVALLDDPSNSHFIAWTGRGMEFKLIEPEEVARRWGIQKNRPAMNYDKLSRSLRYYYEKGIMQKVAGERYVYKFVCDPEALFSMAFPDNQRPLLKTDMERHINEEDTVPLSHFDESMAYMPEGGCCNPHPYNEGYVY
# Method in brief: as §1
# ERF = molecular target: T3, ERF (Homo sapiens, UniProt P50548 1-548)
# T3 sequence: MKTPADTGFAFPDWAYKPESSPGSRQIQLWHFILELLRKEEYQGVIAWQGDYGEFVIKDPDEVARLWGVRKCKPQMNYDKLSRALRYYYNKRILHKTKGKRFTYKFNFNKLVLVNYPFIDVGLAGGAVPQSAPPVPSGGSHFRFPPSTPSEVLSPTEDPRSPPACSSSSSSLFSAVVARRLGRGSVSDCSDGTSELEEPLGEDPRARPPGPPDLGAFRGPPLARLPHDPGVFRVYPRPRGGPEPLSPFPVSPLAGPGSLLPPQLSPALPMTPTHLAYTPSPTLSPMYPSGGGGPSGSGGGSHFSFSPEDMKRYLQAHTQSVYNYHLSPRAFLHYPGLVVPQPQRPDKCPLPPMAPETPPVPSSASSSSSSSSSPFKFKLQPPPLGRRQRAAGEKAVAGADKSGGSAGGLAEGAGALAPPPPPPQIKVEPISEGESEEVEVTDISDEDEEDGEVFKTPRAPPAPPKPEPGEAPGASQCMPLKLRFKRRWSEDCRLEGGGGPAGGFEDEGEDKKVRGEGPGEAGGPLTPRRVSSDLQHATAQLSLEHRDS
# Method in brief: as §1
# ETV3L = molecular target: T4, ETV3L (Homo sapiens, UniProt Q6ZN32 1-361)
# T4 sequence: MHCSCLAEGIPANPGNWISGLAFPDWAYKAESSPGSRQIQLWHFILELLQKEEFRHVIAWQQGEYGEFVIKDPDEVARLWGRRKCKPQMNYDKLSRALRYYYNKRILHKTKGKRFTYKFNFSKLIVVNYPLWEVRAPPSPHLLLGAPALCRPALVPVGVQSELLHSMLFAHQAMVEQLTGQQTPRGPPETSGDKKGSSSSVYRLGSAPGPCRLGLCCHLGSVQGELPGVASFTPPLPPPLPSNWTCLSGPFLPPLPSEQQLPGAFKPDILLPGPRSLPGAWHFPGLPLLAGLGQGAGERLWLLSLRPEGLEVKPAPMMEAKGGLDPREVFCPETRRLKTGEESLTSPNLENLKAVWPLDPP
# Method in brief: as §1
# ETS2 = molecular target: T5, ETS2 (Homo sapiens, UniProt P15036 1-469)
# T5 sequence: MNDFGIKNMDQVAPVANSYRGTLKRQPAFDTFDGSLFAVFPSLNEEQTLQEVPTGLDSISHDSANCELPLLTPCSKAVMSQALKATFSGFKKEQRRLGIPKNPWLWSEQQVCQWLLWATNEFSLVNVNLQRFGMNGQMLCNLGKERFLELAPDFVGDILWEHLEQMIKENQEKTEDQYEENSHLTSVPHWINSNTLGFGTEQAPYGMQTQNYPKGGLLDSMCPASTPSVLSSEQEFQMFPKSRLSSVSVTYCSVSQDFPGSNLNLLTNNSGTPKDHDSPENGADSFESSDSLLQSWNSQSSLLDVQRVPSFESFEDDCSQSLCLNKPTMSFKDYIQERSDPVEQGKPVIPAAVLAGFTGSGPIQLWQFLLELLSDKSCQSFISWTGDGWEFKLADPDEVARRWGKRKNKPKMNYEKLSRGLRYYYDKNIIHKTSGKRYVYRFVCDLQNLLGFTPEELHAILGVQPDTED
# Method in brief: as §1
# SPDEF = molecular target: T6, SPDEF (Homo sapiens, UniProt O95238 1-335)
# T6 sequence: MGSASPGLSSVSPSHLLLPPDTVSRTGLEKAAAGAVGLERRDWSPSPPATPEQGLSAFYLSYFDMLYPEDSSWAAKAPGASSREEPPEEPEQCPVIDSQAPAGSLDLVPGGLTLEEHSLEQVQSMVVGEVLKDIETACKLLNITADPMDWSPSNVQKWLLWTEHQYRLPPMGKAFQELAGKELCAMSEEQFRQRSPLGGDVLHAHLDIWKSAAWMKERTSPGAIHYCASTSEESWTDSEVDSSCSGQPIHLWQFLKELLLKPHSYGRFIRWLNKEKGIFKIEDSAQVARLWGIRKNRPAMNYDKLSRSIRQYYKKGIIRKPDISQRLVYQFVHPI
# Method in brief: as §1
# ETV7 = molecular target: T7, ETV7 (Homo sapiens, UniProt Q9Y603 1-341)
# T7 sequence: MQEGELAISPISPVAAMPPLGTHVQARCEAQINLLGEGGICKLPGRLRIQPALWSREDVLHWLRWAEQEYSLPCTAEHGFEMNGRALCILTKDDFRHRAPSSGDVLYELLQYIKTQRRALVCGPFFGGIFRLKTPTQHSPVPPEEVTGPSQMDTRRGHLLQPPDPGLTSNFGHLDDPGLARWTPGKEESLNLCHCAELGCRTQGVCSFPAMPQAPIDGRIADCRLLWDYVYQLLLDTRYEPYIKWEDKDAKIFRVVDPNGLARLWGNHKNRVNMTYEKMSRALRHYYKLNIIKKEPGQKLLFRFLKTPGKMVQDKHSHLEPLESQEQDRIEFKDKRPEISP
# Method in brief: as §1
# ETV3 = molecular target: T8, ETV3 (Homo sapiens, UniProt P41162-2 1-143)
# T8 sequence: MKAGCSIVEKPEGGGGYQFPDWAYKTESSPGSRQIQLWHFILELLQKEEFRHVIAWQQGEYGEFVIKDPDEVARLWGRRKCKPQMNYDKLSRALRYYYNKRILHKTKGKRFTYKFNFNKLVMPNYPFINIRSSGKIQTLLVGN
# Method in brief: as §1
# ETV6 = ETV6 (Homo sapiens, UniProt P41212 1-452)
# Chain of ETV6 (P41212 whole entry): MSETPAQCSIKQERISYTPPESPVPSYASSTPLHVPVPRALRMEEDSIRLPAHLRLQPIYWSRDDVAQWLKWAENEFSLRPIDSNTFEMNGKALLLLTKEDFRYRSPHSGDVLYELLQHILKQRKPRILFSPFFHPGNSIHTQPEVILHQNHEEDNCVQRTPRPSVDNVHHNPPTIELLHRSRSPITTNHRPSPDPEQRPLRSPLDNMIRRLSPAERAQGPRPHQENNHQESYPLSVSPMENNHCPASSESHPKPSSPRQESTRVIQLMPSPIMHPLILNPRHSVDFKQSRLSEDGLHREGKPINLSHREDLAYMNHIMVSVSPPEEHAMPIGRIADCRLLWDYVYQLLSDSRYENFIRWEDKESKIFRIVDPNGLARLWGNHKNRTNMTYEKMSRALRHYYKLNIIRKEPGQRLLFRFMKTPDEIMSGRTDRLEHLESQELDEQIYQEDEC
# Method in brief: as §1
sequence,measurement,setting,value
GTACCC,binding signal,ETV2,"1.11 fold enrichment (6-mer frequency, TF over GST control)"
same,binding signal,ELF3,"1.17 fold enrichment (6-mer frequency, TF over GST control)"
same,binding signal,ETV1,"1.11 fold enrichment (6-mer frequency, TF over GST control)"
same,binding signal,ERF,"1.13 fold enrichment (6-mer frequency, TF over GST control)"
same,binding signal,ETV3L,"1.16 fold enrichment (6-mer frequency, TF over GST control)"
same,binding signal,ETS2,"1.12 fold enrichment (6-mer frequency, TF over GST control)"
same,binding signal,SPDEF,"1.14 fold enrichment (6-mer frequency, TF over GST control)"
same,binding signal,ETV7,"1.06 fold enrichment (6-mer frequency, TF over GST control)"
same,binding signal,ETV3,"1.06 fold enrichment (6-mer frequency, TF over GST control)"
same,binding signal,ETV6,"1.13 fold enrichment (6-mer frequency, TF over GST control)"
